Reference: the supplement of paper PMC11732987, “Enantioselective OTUD7B fragment discovery through chemoproteomics screening and high-throughput optimisation” (Communications Chemistry, 2025)

Columns and labels:
Experiment in all cases: log2 ratio of Biotin-Ahx-Ub-VS probe labelling (fragment/DMSO); higher = less target engagement (more negative = stronger competition), active = hit call of the paper (q ≤ 0.05, log2 ratio ≤ -1)
Details in all cases: compound concentration: 200 uM; treatment time: 3 h
OTUD6B = molecular target: T1, OTUD6B (UniProt Q8N6M0)
T1 sequence (whole entry): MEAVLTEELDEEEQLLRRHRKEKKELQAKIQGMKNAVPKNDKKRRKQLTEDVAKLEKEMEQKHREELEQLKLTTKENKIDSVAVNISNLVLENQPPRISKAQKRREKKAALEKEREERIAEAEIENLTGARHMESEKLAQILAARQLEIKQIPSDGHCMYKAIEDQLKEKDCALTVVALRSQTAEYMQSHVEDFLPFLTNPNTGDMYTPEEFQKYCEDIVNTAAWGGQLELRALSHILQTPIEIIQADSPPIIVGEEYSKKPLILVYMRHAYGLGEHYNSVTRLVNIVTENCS
Procedure, shortened: (§1)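 Fragment (200 µM) or vehicle was incubated for 3 h with triplicate HEK293T lysate samples of 495 µg, which were then treated with Biotin-Ahx-Ub-VS at 0.5 µM final for 1 h. Labelled DUBs were enriched on NeutrAvidin, digested with LysC and trypsin, and analysed by diaPASEF LC-MS/MS. Values are average log2 fragment/vehicle ratios from an unpaired t-test on global-median-normalised Spectronaut label-free quantities, using proteins with ≥2 unique peptides.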

OTUD7B = molecular target: T2, OTUD7B (UniProt Q6GQQ9)
T2 sequence (whole entry): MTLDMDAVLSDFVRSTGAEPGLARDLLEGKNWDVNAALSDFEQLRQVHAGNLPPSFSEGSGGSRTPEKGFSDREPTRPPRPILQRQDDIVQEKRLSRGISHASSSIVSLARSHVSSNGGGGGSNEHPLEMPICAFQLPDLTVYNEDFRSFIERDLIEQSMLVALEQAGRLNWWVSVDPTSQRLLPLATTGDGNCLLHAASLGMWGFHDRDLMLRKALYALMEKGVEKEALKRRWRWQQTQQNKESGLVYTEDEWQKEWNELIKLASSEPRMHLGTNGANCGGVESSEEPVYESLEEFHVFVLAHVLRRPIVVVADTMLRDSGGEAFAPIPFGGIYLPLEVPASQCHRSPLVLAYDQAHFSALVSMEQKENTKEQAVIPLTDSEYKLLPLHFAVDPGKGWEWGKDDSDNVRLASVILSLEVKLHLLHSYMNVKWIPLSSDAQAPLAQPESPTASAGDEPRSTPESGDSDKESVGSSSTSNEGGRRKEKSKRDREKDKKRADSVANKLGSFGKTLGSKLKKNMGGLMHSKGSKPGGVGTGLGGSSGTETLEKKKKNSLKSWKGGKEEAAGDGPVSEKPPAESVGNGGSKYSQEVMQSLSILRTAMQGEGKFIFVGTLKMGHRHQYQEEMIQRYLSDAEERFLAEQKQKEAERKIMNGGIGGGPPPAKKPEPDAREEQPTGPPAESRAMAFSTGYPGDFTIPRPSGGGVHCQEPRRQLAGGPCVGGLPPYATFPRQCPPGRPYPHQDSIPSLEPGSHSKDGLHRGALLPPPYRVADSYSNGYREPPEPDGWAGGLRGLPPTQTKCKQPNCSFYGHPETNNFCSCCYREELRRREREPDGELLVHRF
Procedure, shortened: as §1

PRPF8 = PRPF8 (UniProt Q6P2Q9)
Procedure, shortened: as §1

PSMD7 = molecular target: T3, PSMD7 (UniProt P51665)
T3 sequence (whole entry): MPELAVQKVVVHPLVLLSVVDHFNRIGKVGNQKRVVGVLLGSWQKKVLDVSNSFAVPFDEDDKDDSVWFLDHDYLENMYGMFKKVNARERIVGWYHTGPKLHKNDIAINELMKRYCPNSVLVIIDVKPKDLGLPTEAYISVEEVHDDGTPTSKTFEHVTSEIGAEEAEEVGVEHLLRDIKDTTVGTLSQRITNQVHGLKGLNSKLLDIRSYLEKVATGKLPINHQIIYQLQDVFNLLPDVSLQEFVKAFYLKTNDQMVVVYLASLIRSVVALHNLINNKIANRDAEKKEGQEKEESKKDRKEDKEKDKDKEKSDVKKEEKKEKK
Procedure, shortened: as §1

UCHL1 = UCHL1 (UniProt P09936)
UCHL1, sequence (P09936 whole entry, looked up): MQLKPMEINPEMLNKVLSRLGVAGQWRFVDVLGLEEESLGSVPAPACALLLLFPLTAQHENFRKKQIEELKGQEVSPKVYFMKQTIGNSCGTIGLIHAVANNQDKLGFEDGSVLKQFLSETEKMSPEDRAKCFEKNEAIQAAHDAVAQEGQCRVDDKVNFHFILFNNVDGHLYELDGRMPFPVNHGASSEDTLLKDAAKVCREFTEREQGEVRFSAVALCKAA
Procedure, shortened: as §1

UCHL3 = molecular target: T4, UCHL3 (UniProt P15374)
T4 sequence (whole entry): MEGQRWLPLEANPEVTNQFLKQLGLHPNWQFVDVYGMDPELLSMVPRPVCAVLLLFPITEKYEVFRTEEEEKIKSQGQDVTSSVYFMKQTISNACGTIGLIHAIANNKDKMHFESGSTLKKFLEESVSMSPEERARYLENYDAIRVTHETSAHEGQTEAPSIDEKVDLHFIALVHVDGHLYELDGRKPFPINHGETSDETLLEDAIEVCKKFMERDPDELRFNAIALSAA
Procedure, shortened: as §1

UCHL5 = molecular target: T5, UCHL5 (UniProt Q9Y5K5)
T5 sequence (whole entry): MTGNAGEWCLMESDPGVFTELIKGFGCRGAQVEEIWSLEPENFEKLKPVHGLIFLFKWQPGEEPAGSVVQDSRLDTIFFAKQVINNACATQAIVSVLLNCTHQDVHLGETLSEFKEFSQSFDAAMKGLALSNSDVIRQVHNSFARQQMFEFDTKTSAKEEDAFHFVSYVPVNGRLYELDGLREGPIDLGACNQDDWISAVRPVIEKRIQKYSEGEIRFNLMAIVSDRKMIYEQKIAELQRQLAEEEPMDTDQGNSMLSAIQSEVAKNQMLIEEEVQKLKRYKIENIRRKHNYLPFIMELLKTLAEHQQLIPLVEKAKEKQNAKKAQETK
Procedure, shortened: as §1

USP10 = USP10 (UniProt Q14694)
USP10, sequence (Q14694 whole entry): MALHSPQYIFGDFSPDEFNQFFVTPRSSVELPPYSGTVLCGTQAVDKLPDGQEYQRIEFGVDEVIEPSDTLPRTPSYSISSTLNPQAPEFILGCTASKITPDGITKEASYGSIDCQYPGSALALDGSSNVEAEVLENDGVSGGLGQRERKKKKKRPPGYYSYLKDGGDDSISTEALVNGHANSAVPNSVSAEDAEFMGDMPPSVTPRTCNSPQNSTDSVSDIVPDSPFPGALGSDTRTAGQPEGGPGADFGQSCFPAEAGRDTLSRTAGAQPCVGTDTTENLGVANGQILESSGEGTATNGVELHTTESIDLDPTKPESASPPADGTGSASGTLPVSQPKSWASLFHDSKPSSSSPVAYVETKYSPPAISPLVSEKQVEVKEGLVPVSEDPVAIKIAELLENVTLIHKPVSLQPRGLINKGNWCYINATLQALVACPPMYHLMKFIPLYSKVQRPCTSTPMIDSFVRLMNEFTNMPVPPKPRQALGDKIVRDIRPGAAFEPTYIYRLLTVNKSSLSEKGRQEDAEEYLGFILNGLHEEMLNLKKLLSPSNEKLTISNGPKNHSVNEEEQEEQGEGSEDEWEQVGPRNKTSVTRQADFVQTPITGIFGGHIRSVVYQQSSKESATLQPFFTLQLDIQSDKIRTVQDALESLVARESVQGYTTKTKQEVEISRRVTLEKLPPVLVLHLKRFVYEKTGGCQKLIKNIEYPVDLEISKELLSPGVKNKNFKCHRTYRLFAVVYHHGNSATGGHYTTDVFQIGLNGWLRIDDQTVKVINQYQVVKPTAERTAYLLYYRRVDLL
Procedure, shortened: as §1

USP15 = molecular target: T6, USP15 (UniProt Q9Y4E8)
T6 sequence (whole entry): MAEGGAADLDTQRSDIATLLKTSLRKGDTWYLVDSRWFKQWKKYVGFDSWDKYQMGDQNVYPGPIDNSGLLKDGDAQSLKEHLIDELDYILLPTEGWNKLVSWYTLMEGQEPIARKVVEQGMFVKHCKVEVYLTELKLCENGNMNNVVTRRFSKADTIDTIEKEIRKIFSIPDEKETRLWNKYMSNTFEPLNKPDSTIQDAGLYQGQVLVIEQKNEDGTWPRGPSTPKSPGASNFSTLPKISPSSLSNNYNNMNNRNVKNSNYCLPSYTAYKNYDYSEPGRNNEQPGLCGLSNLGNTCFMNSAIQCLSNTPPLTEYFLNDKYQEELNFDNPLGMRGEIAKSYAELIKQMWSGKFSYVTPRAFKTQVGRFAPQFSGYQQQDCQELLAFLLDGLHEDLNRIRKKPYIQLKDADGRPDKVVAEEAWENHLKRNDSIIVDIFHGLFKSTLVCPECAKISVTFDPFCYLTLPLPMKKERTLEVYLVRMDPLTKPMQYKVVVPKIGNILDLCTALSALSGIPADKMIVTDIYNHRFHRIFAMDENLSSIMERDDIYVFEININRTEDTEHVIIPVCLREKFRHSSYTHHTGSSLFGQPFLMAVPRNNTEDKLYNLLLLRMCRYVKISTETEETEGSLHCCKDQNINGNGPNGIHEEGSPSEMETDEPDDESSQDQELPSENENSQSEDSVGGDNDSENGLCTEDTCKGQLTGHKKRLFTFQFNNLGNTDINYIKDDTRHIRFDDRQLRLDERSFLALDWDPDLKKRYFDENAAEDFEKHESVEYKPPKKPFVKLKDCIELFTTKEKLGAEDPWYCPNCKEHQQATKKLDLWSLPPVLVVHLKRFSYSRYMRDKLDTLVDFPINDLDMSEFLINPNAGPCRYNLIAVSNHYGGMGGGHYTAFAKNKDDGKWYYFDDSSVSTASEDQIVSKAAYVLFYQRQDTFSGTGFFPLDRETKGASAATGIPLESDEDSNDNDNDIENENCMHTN
Procedure, shortened: as §1

USP16 = USP16 (UniProt Q9Y5T5)
USP16, sequence (Q9Y5T5 whole entry, looked up): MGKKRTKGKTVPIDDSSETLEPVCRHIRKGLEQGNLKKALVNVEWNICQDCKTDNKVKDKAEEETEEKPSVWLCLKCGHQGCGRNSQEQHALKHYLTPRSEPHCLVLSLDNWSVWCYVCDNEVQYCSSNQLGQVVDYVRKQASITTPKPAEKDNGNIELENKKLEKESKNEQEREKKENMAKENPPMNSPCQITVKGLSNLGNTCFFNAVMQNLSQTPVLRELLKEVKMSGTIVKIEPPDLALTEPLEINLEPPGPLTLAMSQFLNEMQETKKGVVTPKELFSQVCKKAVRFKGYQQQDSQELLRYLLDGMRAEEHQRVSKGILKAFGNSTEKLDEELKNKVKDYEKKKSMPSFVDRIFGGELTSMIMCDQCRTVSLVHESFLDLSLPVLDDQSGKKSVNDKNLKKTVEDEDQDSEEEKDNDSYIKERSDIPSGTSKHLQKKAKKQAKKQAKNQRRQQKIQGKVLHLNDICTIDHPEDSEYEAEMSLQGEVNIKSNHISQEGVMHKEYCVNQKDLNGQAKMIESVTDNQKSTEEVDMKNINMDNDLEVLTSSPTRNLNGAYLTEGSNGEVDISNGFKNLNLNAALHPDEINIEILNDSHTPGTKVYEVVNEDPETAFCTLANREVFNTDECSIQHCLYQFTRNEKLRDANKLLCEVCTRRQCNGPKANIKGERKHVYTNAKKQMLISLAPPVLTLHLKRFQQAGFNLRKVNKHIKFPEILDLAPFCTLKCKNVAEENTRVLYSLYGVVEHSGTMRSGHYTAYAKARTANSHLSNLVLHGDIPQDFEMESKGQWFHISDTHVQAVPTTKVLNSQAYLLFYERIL
Procedure, shortened: as §1

Measured: log2 ratio of Biotin-Ahx-Ub-VS probe labelling

Cc1cc(C(=O)NC2CCN(C(=O)CCl)CC2)no1
inactive: OTUD6B -0.173 | OTUD7B -0.263 | PRPF8 -0.0374 | PSMD7 -0.0768 | UCHL3 0.336 | UCHL5 -0.135 | USP10 -0.197 | USP15 -0.252 | USP16 0.021
active: UCHL1 -1.58
